The target of test [1] is T1, Serine/threonine-protein kinase Nek3 (Homo sapiens) (UniProt P51956).
T1 sequence (whole entry): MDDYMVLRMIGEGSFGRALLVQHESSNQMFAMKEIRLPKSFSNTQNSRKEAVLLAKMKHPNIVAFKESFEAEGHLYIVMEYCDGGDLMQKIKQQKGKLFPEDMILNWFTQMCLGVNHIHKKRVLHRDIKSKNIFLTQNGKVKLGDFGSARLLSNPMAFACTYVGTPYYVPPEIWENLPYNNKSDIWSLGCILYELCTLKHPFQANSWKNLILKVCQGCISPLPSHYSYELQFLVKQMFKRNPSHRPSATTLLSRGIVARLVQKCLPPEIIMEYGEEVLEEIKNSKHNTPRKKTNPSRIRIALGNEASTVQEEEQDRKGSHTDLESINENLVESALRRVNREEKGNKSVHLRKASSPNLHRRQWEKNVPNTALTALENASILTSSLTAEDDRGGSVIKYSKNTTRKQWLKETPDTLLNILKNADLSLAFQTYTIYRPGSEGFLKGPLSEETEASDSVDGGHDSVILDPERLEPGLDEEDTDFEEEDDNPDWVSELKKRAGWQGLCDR
The settings on record: at 1 µM.

The target of test [2] is T1, Serine/threonine-protein kinase Nek3 (Homo sapiens). To be noted: at 10 µM.
Test [3] deals with Angiopoietin-1 receptor (Homo sapiens) (UniProt Q02763). To be noted: at 1 µM.
Chain of Angiopoietin-1 receptor (Homo sapiens) (Q02763 whole entry): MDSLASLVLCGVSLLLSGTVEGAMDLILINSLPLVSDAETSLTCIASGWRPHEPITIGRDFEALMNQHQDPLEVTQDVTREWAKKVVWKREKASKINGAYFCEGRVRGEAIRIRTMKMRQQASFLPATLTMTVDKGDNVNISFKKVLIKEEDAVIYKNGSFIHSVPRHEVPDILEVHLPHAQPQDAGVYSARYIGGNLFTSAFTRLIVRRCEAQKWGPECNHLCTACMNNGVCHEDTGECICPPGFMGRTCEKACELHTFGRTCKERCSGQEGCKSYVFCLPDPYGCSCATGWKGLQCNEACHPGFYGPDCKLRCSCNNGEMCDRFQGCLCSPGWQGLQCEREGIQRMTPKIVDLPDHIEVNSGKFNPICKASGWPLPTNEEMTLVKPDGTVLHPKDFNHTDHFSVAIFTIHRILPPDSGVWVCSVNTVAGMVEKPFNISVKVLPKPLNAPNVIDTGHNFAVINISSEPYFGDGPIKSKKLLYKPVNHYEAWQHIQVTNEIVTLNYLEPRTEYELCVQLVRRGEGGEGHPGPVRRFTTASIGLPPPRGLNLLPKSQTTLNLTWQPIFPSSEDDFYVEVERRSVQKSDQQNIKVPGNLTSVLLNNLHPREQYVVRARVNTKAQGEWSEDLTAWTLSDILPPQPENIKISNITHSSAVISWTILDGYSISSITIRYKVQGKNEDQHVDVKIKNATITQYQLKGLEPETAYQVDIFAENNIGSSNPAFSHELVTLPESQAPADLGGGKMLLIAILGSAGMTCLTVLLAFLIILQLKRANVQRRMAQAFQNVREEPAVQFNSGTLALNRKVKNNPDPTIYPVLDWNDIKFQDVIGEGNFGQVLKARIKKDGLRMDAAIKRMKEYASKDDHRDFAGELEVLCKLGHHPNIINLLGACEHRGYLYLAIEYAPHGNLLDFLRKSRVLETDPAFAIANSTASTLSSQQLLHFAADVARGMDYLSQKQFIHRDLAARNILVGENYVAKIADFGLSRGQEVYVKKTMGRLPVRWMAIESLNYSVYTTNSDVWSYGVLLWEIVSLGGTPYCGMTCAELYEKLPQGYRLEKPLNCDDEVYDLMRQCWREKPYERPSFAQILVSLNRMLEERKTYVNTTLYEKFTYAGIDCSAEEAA
The target is the same in test [4]. The settings on record: at 10 µM.
Test [5] addresses BDNF/NT-3 growth factors receptor (Homo sapiens) (UniProt Q16620). To be noted: at 1 µM.
Test [6] has the same target. The settings on record: at 10 µM.
Test [7] deals with T2, Tyrosine-protein kinase TXK (Homo sapiens) (UniProt P42681).
T2 sequence (whole entry): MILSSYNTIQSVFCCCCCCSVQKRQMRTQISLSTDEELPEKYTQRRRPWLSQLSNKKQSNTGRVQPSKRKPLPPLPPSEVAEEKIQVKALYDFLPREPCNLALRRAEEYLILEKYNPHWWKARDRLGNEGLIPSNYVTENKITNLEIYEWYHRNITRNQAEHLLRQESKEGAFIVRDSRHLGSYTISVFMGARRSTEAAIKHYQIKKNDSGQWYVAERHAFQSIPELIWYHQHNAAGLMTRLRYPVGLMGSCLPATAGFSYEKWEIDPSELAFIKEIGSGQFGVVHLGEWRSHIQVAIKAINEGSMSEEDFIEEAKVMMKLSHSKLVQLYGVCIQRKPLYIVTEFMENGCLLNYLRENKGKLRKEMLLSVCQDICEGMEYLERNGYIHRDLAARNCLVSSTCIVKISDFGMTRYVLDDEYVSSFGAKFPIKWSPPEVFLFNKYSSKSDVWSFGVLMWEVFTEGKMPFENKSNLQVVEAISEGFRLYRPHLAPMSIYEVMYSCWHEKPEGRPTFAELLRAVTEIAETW
The settings on record: at 1 µM.

The target in test [8] is T2, Tyrosine-protein kinase TXK (Homo sapiens). To be noted: at 10 µM.
For test [9], the target named is T3, Serine/threonine-protein kinase Nek2 (Homo sapiens) (UniProt P51955).
T3 sequence (whole entry): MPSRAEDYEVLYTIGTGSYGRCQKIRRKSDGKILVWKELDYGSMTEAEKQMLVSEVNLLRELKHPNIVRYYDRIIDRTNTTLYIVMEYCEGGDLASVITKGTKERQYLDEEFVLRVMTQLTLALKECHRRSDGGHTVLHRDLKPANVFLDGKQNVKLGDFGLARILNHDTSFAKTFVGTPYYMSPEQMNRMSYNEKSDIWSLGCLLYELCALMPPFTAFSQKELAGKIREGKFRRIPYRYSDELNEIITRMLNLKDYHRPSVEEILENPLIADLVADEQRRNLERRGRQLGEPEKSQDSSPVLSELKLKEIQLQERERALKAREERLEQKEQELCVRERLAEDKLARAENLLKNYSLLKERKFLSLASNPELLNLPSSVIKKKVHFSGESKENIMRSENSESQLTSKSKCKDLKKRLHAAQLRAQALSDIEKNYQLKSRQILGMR
The settings on record: at 1 µM.

In test [10] the target is T3, Serine/threonine-protein kinase Nek2 (Homo sapiens). To be noted: at 10 µM.
For test [11], the target named is Serine/threonine-protein kinase tousled-like 2 (Homo sapiens) (UniProt Q86UE8). To be noted: at 1 µM.
Chain of Serine/threonine-protein kinase tousled-like 2 (Homo sapiens) (Q86UE8 whole entry, looked up): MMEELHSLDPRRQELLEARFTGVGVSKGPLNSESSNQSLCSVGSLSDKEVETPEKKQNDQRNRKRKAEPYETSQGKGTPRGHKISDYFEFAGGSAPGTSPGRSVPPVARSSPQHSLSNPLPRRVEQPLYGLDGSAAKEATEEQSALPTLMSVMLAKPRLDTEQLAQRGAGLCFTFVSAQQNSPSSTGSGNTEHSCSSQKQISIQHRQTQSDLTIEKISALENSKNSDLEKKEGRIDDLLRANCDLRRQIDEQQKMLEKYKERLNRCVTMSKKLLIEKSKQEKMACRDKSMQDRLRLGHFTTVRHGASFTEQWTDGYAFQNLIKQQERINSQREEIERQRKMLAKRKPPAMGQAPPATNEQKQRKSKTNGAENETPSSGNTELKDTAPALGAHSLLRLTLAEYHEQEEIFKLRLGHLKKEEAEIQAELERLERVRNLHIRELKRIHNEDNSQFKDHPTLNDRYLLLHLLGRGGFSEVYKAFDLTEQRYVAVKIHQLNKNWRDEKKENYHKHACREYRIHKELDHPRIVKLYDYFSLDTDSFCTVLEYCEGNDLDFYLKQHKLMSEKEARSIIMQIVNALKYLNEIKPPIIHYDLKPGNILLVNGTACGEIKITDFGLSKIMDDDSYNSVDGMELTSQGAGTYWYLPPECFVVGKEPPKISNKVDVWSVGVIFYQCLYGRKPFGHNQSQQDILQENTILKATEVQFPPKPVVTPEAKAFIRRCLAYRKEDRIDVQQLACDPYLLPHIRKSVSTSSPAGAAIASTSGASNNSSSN
For test [12] the target is unchanged. The settings on record: at 10 µM.
Test [13] has as its target T4, Testis-specific serine/threonine-protein kinase 1 (Homo sapiens) (UniProt Q9BXA7).
T4 sequence (whole entry): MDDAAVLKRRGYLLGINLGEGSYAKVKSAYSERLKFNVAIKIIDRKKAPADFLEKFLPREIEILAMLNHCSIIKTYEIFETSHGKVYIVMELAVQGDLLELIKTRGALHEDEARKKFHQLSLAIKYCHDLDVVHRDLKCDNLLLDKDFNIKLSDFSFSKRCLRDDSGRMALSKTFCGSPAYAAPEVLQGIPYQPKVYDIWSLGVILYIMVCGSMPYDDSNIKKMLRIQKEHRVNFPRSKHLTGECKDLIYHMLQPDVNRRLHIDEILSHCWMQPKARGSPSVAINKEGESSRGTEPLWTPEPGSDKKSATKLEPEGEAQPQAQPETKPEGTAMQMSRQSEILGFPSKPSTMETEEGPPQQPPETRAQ
The settings on record: at 1 µM.

Test [14] deals with T4, Testis-specific serine/threonine-protein kinase 1 (Homo sapiens). The settings on record: at 10 µM.
Test [15] concerns the target T5, Testis-specific serine/threonine-protein kinase 2 (Homo sapiens) (UniProt Q96PF2).
T5 sequence (whole entry): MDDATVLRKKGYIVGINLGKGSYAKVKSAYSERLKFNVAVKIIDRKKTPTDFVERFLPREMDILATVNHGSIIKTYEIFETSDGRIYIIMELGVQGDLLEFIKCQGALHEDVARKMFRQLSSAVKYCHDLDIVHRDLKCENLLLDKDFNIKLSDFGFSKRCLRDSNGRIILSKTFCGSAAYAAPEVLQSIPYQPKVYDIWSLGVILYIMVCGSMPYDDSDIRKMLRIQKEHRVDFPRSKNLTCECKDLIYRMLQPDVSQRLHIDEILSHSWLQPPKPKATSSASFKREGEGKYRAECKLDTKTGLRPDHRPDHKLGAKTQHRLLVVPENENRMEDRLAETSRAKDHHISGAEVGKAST
The settings on record: at 1 µM.

For test [16], the target named is T5, Testis-specific serine/threonine-protein kinase 2 (Homo sapiens). The settings on record: at 10 µM.
For test [17], the target named is T6, Tyrosine-protein kinase Tec (Homo sapiens) (UniProt P42680).
T6 sequence (whole entry): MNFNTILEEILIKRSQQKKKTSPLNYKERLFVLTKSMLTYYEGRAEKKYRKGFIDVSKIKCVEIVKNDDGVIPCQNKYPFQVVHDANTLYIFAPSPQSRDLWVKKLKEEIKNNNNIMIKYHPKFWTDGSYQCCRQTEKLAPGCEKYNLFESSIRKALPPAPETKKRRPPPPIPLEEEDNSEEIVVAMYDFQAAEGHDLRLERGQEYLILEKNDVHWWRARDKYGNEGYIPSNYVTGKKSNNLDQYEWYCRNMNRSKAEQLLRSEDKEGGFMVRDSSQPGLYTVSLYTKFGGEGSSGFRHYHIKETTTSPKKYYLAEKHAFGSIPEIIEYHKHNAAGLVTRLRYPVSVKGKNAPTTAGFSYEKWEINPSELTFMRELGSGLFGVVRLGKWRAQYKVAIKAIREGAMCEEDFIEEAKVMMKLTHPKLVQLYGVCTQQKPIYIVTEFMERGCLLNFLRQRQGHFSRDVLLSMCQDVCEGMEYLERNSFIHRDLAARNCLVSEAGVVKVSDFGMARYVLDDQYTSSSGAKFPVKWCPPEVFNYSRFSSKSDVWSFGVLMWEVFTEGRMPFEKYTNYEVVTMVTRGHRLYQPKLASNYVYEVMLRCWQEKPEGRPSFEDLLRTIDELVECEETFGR
To be noted: at 1 µM.

Test [18] has as its target T6, Tyrosine-protein kinase Tec (Homo sapiens). To be noted: at 10 µM.
The target of test [19] is High affinity nerve growth factor receptor (Homo sapiens) (UniProt P04629). To be noted: at 1 µM.
Chain of High affinity nerve growth factor receptor (Homo sapiens) (P04629 33-796 limits assumed): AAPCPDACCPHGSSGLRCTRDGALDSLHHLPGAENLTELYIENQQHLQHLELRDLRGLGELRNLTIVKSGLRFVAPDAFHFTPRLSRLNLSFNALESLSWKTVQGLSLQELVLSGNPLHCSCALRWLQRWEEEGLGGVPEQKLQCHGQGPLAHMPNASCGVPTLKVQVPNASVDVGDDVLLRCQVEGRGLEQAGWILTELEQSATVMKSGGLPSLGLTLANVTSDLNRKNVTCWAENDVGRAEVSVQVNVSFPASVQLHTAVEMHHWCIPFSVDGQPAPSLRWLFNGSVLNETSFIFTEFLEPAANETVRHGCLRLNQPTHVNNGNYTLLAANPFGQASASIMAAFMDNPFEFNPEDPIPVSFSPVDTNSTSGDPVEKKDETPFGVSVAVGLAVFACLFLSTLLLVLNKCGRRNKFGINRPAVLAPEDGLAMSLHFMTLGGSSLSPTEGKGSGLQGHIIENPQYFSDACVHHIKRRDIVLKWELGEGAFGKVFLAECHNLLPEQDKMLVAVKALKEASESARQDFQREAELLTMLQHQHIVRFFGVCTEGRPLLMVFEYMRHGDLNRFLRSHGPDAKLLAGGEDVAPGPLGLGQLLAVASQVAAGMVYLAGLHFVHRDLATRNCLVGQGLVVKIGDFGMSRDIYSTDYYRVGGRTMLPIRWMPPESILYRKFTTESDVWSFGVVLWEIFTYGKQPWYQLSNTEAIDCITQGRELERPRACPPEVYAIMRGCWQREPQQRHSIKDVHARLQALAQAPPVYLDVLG
Test [20] has the same target. To be noted: at 10 µM.

Chain of BDNF/NT-3 growth factors receptor (Homo sapiens) (Q16620 32-822 limits assumed): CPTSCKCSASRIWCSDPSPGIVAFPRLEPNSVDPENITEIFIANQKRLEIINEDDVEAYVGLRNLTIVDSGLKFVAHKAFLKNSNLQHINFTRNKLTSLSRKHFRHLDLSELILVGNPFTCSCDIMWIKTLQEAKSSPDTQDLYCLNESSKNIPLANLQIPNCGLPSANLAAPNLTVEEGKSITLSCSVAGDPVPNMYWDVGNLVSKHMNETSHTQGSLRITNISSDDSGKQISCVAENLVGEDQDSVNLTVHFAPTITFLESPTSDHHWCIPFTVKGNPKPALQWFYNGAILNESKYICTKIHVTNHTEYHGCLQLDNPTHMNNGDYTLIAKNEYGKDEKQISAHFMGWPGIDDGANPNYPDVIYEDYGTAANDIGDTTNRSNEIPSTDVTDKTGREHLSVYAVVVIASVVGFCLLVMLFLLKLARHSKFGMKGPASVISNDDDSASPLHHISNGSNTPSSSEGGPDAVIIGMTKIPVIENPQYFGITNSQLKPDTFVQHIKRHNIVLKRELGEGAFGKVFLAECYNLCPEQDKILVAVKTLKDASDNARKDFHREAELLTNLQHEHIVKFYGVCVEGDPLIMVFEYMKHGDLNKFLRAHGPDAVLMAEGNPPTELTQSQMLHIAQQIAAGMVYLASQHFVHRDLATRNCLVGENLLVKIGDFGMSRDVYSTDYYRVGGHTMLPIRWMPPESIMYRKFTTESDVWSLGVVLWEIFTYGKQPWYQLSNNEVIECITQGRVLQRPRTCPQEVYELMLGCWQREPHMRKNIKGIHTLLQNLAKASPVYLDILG

By residual activity is commonly meant the signal under treatment as a percentage of the control signal. Turning to `O=C1c2ccccc2-c2nc3nnnn3nc21`, the residual activity in test [1] was 116%; in test [2], 102%; in test [3], 75%; in [4], 20%; in test [5] it was 123%; in test [6], 119%. Besides, the results for the residual activity in test [7] and in test [8] were 103% and 73%, respectively.

In the case of `COc1cc(OC)c(/C=C2\C(=O)Nc3ccccc32)c(OC)c1`, the residual activity in test [9] is 90%; in [10], 91%; in test [1], 80%; in test [2] it was 96%; in [11], 91%; in test [12], 85%. The residual activity was 92% in test [13]; 91% in test [14]; 102% in [15]; 99% in [16]; 98% in [17]; 77% in [18]. For the same compound, the residual activity came to 93% in test [3]; 59% in [4]; 89% in test [19]; 59% in [20]; 107% in [7]; 100% in test [8].

Take `CCN(CC)CCCCN1c2ccccc2Oc2ccc(Cl)cc21`: the residual activity in test [15] was 109%.

For `O=C1c2ccccc2-[n+]2ccc3c([nH]c4ccccc43)c21`, the residual activity in [15] stood at 98%.

As to `Cc1cc(Nc2nc(-c3ccccc3)nc3ccccc23)n[nH]1`, the residual activity in test [15] was 96%.

With `O=c1[nH]c2ccccc2n1C1CCN(Cc2ccc(-c3nc4cc5[nH]cnc5cc4nc3-c3ccccc3)cc2)CC1`, the residual activity in test [9] was 86%; in test [10], 84%; in [1] it was 111%; in test [11], 104%; in test [12] it was 84%; in test [13], 97%. The residual activity in test [14] came out at 54%; in test [15], 106%; in test [16], 45%; in test [17] it was 95%; in test [18], 38%; in test [3], 86%. In addition, the residual activity in [4] was determined as 37%; in [19], 86%; in test [20], 56%; in test [5], 75%; in test [6], 70%; in test [7], 102%. Besides, in [8], the residual activity turned out to be 94%.

With `COc1cc2ncnc(Nc3ccc(OCc4ccccc4)cc3)c2cc1OC`, the residual activity in test [9] was 101%; in test [10] it was 113%; in test [1], 90%; in test [2], 80%; in test [11], 115%; in test [12], 96%. Further, the residual activity is 104% in test [13]; 90% in [14]; 107% in [15]; 102% in test [16]; 107% in test [17]; 67% in test [18]. Moreover, the residual activity in [3] turned out to be 106%; in test [4] it was 78%; in test [19] it was 69%; in [20] it was 72%; in [5] it was 93%; in test [6] it was 122%. For the same compound, the results for the residual activity in [7] and in test [8] were 97% and 57%, respectively.

Consider `O=C1NC(=O)/C(=C\c2ccc3nccnc3c2)S1`, for which, in [15], the residual activity turned out to be 90%.

For `N#CC(C#N)=C(N)/C(C#N)=C/c1ccc(O)cc1`, the residual activity in test [15] is 85%.

For the compound `O=C1NC(=O)c2c1c1c3ccccc3n3c1c1c2c2ccccc2n1C1CCC3O1`, the residual activity in test [11] came to 62%; in [12], 68%; in test [13], 92%; in test [14] it was 70%; in test [15], 82%; in [16], 96%. Also, the residual activity in test [17] came out at 66%; in test [18] it was 76%; in test [19], 12%; in [20], 3%; in test [5], 19%; in test [6] it was 14%. Further, the residual activity in test [7] stood at 71%; in test [8], 81%.

Regarding `N#Cc1cnc2cnc(NCc3cccnc3)cc2c1Nc1ccc(F)c(Cl)c1`, in [15], the residual activity was 14%.

Take `c1ccc(-c2cnc(Nc3ccc(OCCN4CCCC4)cc3)s2)cc1`: the residual activity in test [15] stood at 100%.

For `O=[N+]([O-])/C=C/c1ccc2c(c1)OCO2`, the residual activity was determined as 87% in [9]; 98% in test [10]; 107% in test [2]; 99% in test [11]; 97% in test [12]; 96% in test [13]. The residual activity came to 94% in test [14]; 87% in test [15]; 74% in test [16]; 89% in test [17]; 90% in test [18]; 80% in test [3]. The residual activity was 60% in test [4]; 94% in [19]; 116% in test [20]; 120% in [5]; 119% in test [6]; 76% in test [7]. Further, the residual activity in test [8] is 77%.

Turning to `O=C(O)c1ccc2c3c1cccc3c(=O)n1c3ccccc3nc21`, the residual activity in [15] was 118%.

On to `O=C(O)/C=C/c1cc(Br)c(Br)c(Br)c1Br`, for which, in test [15], the residual activity is 96%.

On to `O=Nc1c(-c2c(O)[nH]c3ccccc23)[nH]c2ccccc12`, for which the residual activity in [15] amounted to 95%.

In the case of `COc1ccc(C(=O)Nc2sc3c(c2C(N)=O)CCCC3)cc1OC`, in test [15], the residual activity came to 94%.

The values are drawn from ChEMBL document CHEMBL2218924, “A broad activity screen in support of a chemogenomic map for kinase signalling research and drug discovery” (Biochem J, 2013).
